# Hits are enriched below; roughly 6.5% of the tested compounds scored in any of these assays.
# HT1080 IDH1KD tx: HT-1080 IDH1 knockdown cell toxicity (counter line); HT-1080 IDH1 knockdown viability, ATP luminescence, 48 h; Potency, µM (top dose mostly 46.1 µM), for inactives: at the highest dose activity, negative = toxicity, most hits filed as cytotoxic; 360,000 compounds, 2% hits; AID 686971;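 also: potency is read from the fitted curve at half-maximal effect; 0% = DMSO wells and -100% = cell-free medium wells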
#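 Using the IDH1-knockdown HT-1080 line run in the same batch and compound series as the NT line, viability after 48 h at 37 °C was determined by CellTiter-Glo luminescence and expressed as % activity.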
# HT1080-NT tox: kills 2HG-producing HT-1080-NT fibrosarcoma cells | HT-1080-NT fibrosarcoma viability, CellTiter-Glo ATP luminescence, 48 h | Potency, µM (doses to about 46.1 µM), inactives show at the top dose activity, negative = less viability, actives largely listed as cytotoxic | 360,000 compounds, 1.6% hits;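 also: NT is the 2HG producing partner of a matched IDH1 knockdown line; potency is read from the fitted curve at half-maximal effect; 0% = DMSO-treated cells and -100% = media-only wells without cells; nearly all actives have a fitted effect of over 55% in size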
#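 Viability of the 2HG-overproducing fibrosarcoma line after 48 hours of compound exposure at 37 degrees C was determined by luminescence with CellTiter-Glo, and concentration-effect curves were then fitted and categorized.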
# HepG2 tox: kills HepG2 cells in TGF-b inhibitor counter-screen | Potency, µM (titrated, usually from 46.1 µM), for the others: top-dose activity change, negative = cytotoxicity, actives largely listed as cytotoxic | HepG2 CAGA-GFP viability, ATP luminescence, 18 h | AID 588856 | 410,000 compounds, 0.76% hits; also: potency is read from the fitted curve at half-maximal effect
#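 HepG2 CAGA-GFP cells (1000/well, DMEM with 1% FBS) received compound, then TGF-beta at 500 pg/mL final, and were incubated 18 hours at 37 degrees C. Viability was read by CellTiter-Glo luminescence. Media-only wells were set as complete cell-killing and DMSO as no toxicity.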
# Giardia killer: Giardia lamblia killing. Giardia lamblia trophozoite viability. activity change, % at 7.66 µM, hits read low. 340,000 compounds, 0.15% hits; in the data active = activity change below about -80%; inconclusive = between about -30% and that limit;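 also: parasites exposed to compound for two days anaerobically before the ATP read; % is scaled to controls: 0 for no effect and ±100 for the full control effect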
#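 Trophozoite viability was measured as ATP-dependent luminescence, read 15-30 min after reagent addition. Before that, parasites at 100 cells/well were exposed to compounds for 48 h, anaerobically, at 37 deg C.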
# IL1B secr inh: blocks inflammasome-driven IL-1 beta release. 360,000 compounds, 4.7% hits. activity change, % at 57.5 µM. THP-1 LPS/ATP IL-1B secretion, AlphaLISA, 16 h; stronger effect = lower value. AID 743279; in the data active = activity change below about -50%; inconclusive = mostly about -30% to -49%; also: % is scaled to controls: 0 for no effect and ±100 for the full control effect
#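 Secreted IL-1B measured by AlphaLISA bead assay after 16 h compound exposure of THP-1 cells; compounds (final up to 57.5 uM) added 1 h before LPS (250 ng/mL) and ATP (1.25 mM) stimulation; lower signal means less secretion.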
# TGFb inhibitor: inhibitors of TGF-b signaling | Potency, µM (doses to about 46.1 µM), inactives show top-dose activity, negative = inhibition, usual class: inhibitors | 410,000 compounds, 1.2% hits | AID 588855 | HepG2 CAGA-GFP TGF-b/SMAD3 reporter, GFP fluorescence, 18 h; TGF-beta stimulated, 500 pg/mL final; also: potency is read from the fitted curve at half-maximal effect; % is scaled to controls: 0 for no effect and ±100 for the full control effect; nearly all actives have a fitted effect of over 65% in size
#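 Cell-based qHTS in HEPG2 carrying a CAGA-GFP Smad reporter; compounds added before 500 pg/mL final TGF-beta, 18 h incubation at 37 degrees C, GFP fluorescence quantified per cell by imaging cytometry.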
# An asterisk follows results filed as active; ? = inconclusive; / = no result shown. Unless noted, calls follow the shape of the dose curve; as a rule, active = well fitted curve in the direction sought with a large enough effect; inconclusive = small, poorly fitted or top-dose-only effect, or another doubt; inactive = no such curve, though single readings can be large; an effect the other way counts as inactive or inconclusive.
SMILES,HT1080 IDH1KD tx,HT1080-NT tox,HepG2 tox,Giardia killer,IL1B secr inh,TGFb inhibitor
COc1ccc(C(=O)NN=C2CCCC2)c(OC)c1,13%,18%,-6%,16,-17,-1%
CCN1C(=NCc2cccc(Cl)c2)N[C@@H](c2cccc(F)c2)C(C(=O)OC)=C1C,-12%,-22%,-102%,14,-70*,?
O=c1[nH]c2ccccc2c2oc(CCl)nc12,15µM*,5.8µM*,-95%,-1,-101*,?
Cc1ccc2ccc3ccc(C)nc3c2n1,?,0.0058µM*,-10%,?,63,?
O=C(N/N=C/C(Br)=C/c1ccccc1)c1cc(-c2ccco2)[nH]n1,?,?,-20%,-6,-68*,6%
CCCNc1nc2c(c(=O)n(C)c(=O)n2C)n1CCC(C)C,-8%,-13%,-2%,-7,-15,-18%
COc1ccc(C(=O)/C=C/Nc2ccc(S(=O)(=O)Nc3nc(C)cc(C)n3)cc2)cc1OC,?,-7%,7%,-16,8,-15%
Cc1ccc(Nc2nc(CSc3nnc(-c4ccc(F)cc4)n3C)cs2)cc1,3%,1%,-12%,-13,0,?
Cc1c(-c2ccc(Br)cc2)nc2ccccn12,-20%,?,-30%,-11,-81*,-1%
Cc1ccc(CN2C(=O)c3ccccc3NC2c2ccccn2)cc1 (stereo unspecified),3%,-1%,8%,-1,-6,?
Cc1cc(C)nc(N(C#N)CN2C(=O)c3ccccc3C2=O)n1,-2%,6%,4%,-7,-15,-27%
COCCNc1nc(NCc2cccc(OC)c2)c2sc(-c3ccccc3)cc2n1,?,?,11µM*,/,-112*,?
CC(C)C[C@H]1CNC(=S)N1CC1CCCN1C[C@H](Cc1ccccc1)N1C[C@H](Cc2ccccc2)N(CC2CCCCC2)C1=S (stereo partly specified),?,-4%,26%,/,?,4%
CCOc1ccc(CCN2C(=O)C(=O)N([C@@H](Cc3ccccc3)CN3CCC[C@H]3CN3C(=O)C(=O)NC[C@@H]3Cc3ccccc3)C[C@@H]2Cc2ccc(O)cc2)cc1,?,?,/,/,-64*,/
Cc1ccc(C(=O)Nc2nc3ccc(S(C)(=O)=O)cc3s2)o1,?,21µM*,-81%,-30,3,-14%
CCOC(=O)Cc1[nH]nc2c1C(C1C=CCCC1)C(C#N)=C(N)O2 (stereo unspecified),21µM*,?,20µM*,-4,-90*,?
CN(C)CCCNc1cc(N2CCN(C3CCCCC3)CC2)c2noc3c2c1C(=O)c1ccccc1-3,/,/,16µM*,/,/,275%
CCn1c2ccc(C)cc2c2nnc(SCCN3CCCCC3)nc21,23µM*,?,-22%,26,-66*,-7%
CN(CCOc1ccc(Cl)cc1)CC(=O)Nc1ccc(OC(F)F)cc1,-17%,-26%,-90%,-3,-5,?
Cc1cccc(O)c1C,?,0%,-9%,6,-3,23%
O=C(Nc1cccc(F)c1)Nc1ccc2c(c1)OCO2,-26%,-21%,-15%,6,-67*,-21%
O=C(Nc1cc(S(=O)(=O)N2CCOCC2)ccc1N1CCOCC1)c1cc2c(s1)CCC2,-3%,-4%,-16%,13,-57*,-25%
CCOc1ccc(CN(C)C(=O)CNC(=O)c2ccccc2)cc1,1%,15%,-7%,20,11,2%
CCOc1ccc2nc(SCCNS(=O)(=O)c3ccccc3)sc2c1,?,?,-8%,-18,-68*,?
O=S(=O)(CS(=O)(=O)c1ccccc1)c1ccccc1,10%,10%,5%,12,3,26%
COc1ccc(C(=O)N/N=C\C(C)=C\c2ccccc2)cc1OC,-5%,-8%,2%,2,-94*,10%

# Screening results (PubChem)
